From the antibiotic and cytotoxicity screens of Wong et al. (2023)
In all, about 39,000 compounds went through this assay and about 3,300 (8.5%) were called active. For the sample, actives were picked, then their nearest neighbours and some compounds at random.

These compounds were tested on HepG2 (assay: cytotoxicity call (relative viability < 0.9)). Details: 10 µM.

| SMILES | cytotoxicity call |
| --- | --- |
| CC[C@H]1OC(=O)[C@H](C)[C@@H](O[C@H]2C[C@@](C)(OC)[C@@H](O)[C@H](C)O2)[C@@H](C)[C@@H](O[C@H]2O[C@H](C)C[C@H](N(C)C)[C@H]2O)[C@](C)(O)C[C@@H](C)C(=O)[C@H](C)[C@@H](O)[C@]1(C)O | inactive |
| COc1cc(C(=O)OCCN2CCCN(CCOC(=O)c3cc(OC)c(OC)c(OC)c3)CC2)cc(OC)c1OC | inactive |
| COc1ccc(COC[C@@]23Oc4ccccc4[C@@H](NC(=S)N2C)[C@H]3CO[Si](C)(C)C(C)(C)C)cc1 | active |
| C[C@H](CO)N1C[C@H](C)[C@H](CN(C)S(=O)(=O)c2cccs2)OCCCC[C@H](C)Oc2ccc(NC(=O)CCC(F)(F)F)cc2C1=O | inactive |
| C[C@@H]1CCCCO[C@@H](CN(C)CC2CCCCC2)[C@@H](C)CN([C@H](C)CO)C(=O)c2cc(NC(=O)CCCN(C)C)ccc2O1 | inactive |
| CCCCS(=N)(=O)CC[C@@H](N)C(=O)O (some centres not stated) | inactive |
| CC(=O)N(C)CCc1ccc(C)[n+]([O-])c1 | inactive |
| CC(=O)N1CCCC(=O)CC1 | inactive |
| Cc1noc(C)c1NC(=O)Nc1ccc2c(c1)C(=O)N([C@@H](C)CO)C[C@H](C)[C@@H](CN(C)Cc1ccc(Cl)c(Cl)c1)OCCCC[C@@H](C)O2 | active |
| C[C@H]1CCCCO[C@H](CN(C)C(=O)Cc2ccccc2)[C@@H](C)CN([C@@H](C)CO)C(=O)c2cc(NC(=O)C3CCCCC3)ccc2O1 | inactive |
| C[C@@H]1CN([C@@H](C)CO)C(=O)c2cc(NS(=O)(=O)c3ccc(Cl)cc3)ccc2O[C@@H](C)CCCCO[C@@H]1CN(C)C(=O)Nc1cccc2ccccc12 | inactive |
| CC(C)NC(=O)N(C)C[C@H]1Oc2ccc(NC(=O)Cc3ccccc3)cc2CC(=O)N([C@H](C)CO)C[C@@H]1C | inactive |
| COc1ccc(CN(C)C[C@H]2Oc3ccc(NS(=O)(=O)c4c(C)noc4C)cc3CC(=O)N([C@H](C)CO)C[C@@H]2C)cc1 | inactive |
| CN(C)Cc1cn(CC[C@H]2CC[C@@H](NS(=O)(=O)c3ccccc3)[C@H](CO)O2)nn1 | inactive |
| CCCN(C)C[C@@H]1OCCCC[C@H](C)Oc2ccc(NC(=O)NC3CCCCC3)cc2C(=O)N([C@@H](C)CO)C[C@@H]1C | inactive |
| NC(=O)c1cccnc1N1CCN(C(=O)[C@@H]2CC(=O)N(C3CC3)C2)CC1 | inactive |
| C[C@H](CO)N1C[C@H](C)[C@H](CN(C)Cc2ccc(F)cc2)Oc2cc(C#CC3CC3)ccc2S1(=O)=O | inactive |
| Cc1nc(-c2ccc(Cl)cc2)c(-c2ccccc2)s1 | active |
| CC(=O)N1C(=O)N(C(C)=O)[C@@H](O)[C@H]1O | inactive |
| C[C@@H]1CN([C@H](C)CO)C(=O)Cc2cc(NC(=O)Nc3ccc(F)cc3)ccc2O[C@H]1CN(C)Cc1ccc(C(F)(F)F)cc1 | active |
| Cc1noc(C)c1S(=O)(=O)Nc1cccc2c1O[C@H](CN(C)Cc1ccc(C(=O)O)cc1)[C@H](C)CN([C@@H](C)CO)C2=O | inactive |

| SMILES | cytotoxicity call |
| --- | --- |
| O=C(CCCCCCC(=O)Nc1ccc([C@H]2O[C@@H](CN3CCCCCCC3)C[C@H](c3ccccc3)O2)cc1)NO | inactive |
| C[C@H]1CN([C@@H](C)CO)C(=O)c2cccc(NC(=O)Nc3ccc(F)cc3)c2O[C@H]1CN(C)Cc1ccc(C(=O)Nc2ccccc2N)cc1 | active |
| COc1cccc(S(=O)(=O)N(C)C[C@H]2Oc3ncc(C#CC(C)C)cc3C(=O)N([C@H](C)CO)C[C@@H]2C)c1 | inactive |
| Cc1cc(C)c(S(=O)(=O)N2CCO[C@@H]2CNC(=O)C(=O)NCCCN2CCCC2=O)c(C)c1 | inactive |
| O=C1O[C@H](c2ccccc2)[C@H](c2ccccc2)N2[C@H]1[C@@H](C(=O)NC[C@@H](O)c1ccccc1)[C@]1(C(=O)Nc3ccc(C#CC4(O)CCCCCC4)cc31)[C@H]2c1ccccc1OCCO | inactive |
| NC[C@H]1COC2(CCCCC2)O1 | inactive |
| C[C@@H]1CN([C@@H](C)CO)C(=O)c2cc(NS(=O)(=O)c3ccc(F)cc3)ccc2O[C@@H](C)CCCCO[C@@H]1CN(C)S(=O)(=O)c1ccc(Cl)cc1 | inactive |
| CC(C)NC(=O)Nc1ccc2c(c1)C(=O)N([C@@H](C)CO)C[C@@H](C)[C@H](CN(C)C(=O)Nc1ccc(C(F)(F)F)cc1)OCCCC[C@H](C)O2 | inactive |
| O=C(NCCCN1CCOCC1)c1ccc(Cl)cc1 | inactive |
| O=C(C[C@H]1CC[C@H]2[C@@H](COC[C@H](O)CN2S(=O)(=O)c2ccc(F)cc2)O1)N[C@@H]1CCN(Cc2ccccc2)C1 | inactive |
| Cc1noc(C)c1S(=O)(=O)N(C)C[C@H]1Oc2ccc(NC(=O)Nc3ccc4c(c3)OCO4)cc2C(=O)N([C@@H](C)CO)C[C@H]1C | inactive |
| C[C@@H]1CN([C@H](C)CO)C(=O)Cc2cc(NS(=O)(=O)c3cccs3)ccc2O[C@H]1CN(C)Cc1ccc(Cl)c(Cl)c1 | inactive |
| C[C@@H]1CN([C@H](C)CO)C(=O)c2cc(NC(=O)Nc3ccc(C(F)(F)F)cc3)ccc2O[C@@H]1CN(C)C(=O)Nc1ccc(F)cc1 | active |
| C[C@H](CO)N1C[C@H](C)[C@H](CN(C)C(=O)Nc2cccc3ccccc23)OCCCC[C@H](C)Oc2ccc(NS(=O)(=O)c3cccs3)cc2C1=O | inactive |
| C[C@H](CO)N1C[C@H](C)[C@@H](CN(C)C(=O)Nc2cccc3ccccc23)OCCCC[C@H](C)Oc2ccc(NC(=O)Nc3ccc4c(c3)OCO4)cc2C1=O | inactive |
| CCC(=O)N1CCN(c2ccc(-n3c(=O)ccc4cnc5ccc(-c6cnc7ccccc7c6)cc5c43)cc2C(F)(F)F)CC1 | active |
| C[C@H]1CCCCO[C@@H](CN(C)S(=O)(=O)c2cn(C)cn2)[C@@H](C)CN([C@@H](C)CO)C(=O)c2cc(NC(=O)Nc3ccc(C(F)(F)F)cc3)ccc2O1 | active |
| C[C@@H]1CN([C@@H](C)CO)C(=O)c2c(c3ccccc3n2C)-c2ccccc2CO[C@@H]1CN(C)C(=O)Nc1ccc(F)cc1 | inactive |
| C[C@@H]1CN([C@H](C)CO)C(=O)c2cccc(NC(=O)c3cnccn3)c2O[C@@H]1CN(C)S(=O)(=O)c1ccccc1 | inactive |
| Cc1noc(C)c1S(=O)(=O)N(C)C[C@H]1Oc2ccc(NC(=O)C3CC3)cc2CC(=O)N([C@H](C)CO)C[C@@H]1C | inactive |
| C[C@@H]1CN([C@@H](C)CO)C(=O)c2cc(NC(=O)Cc3cn(C)c4ccccc34)ccc2O[C@@H]1CN(C)Cc1ccc(-c2ccccc2)cc1 | active |

| SMILES | cytotoxicity call |
| --- | --- |
| CCn1c(=S)ccc2ccccc21 | inactive |
| C[C@@H]1CCCCO[C@@H](CN(C)C(=O)Nc2ccccc2)[C@@H](C)CN([C@H](C)CO)C(=O)c2cc(NC(=O)Nc3cccc4ccccc34)ccc2O1 | inactive |
| C[C@@H]1CN([C@H](C)CO)C(=O)c2cc(NC(=O)CCC(F)(F)F)ccc2O[C@H]1CN(C)Cc1ccc(-c2ccccc2)cc1 | active |
| C[C@H](CO)N1C[C@H](C)[C@H](CN(C)C(=O)Nc2ccccc2)Oc2c(NC(=O)c3ccc(-c4nccs4)cc3)cccc2C1=O | inactive |
| CCOC(=O)c1cc2c(c(-c3cccc(Br)c3)n1)[C@@H](CCOC)N([S@](=O)C(C)(C)C)C2 | inactive |
| Cc1ccc(S[C@]2(C(=O)NCC(C)C)CC(=O)N(Cc3ccccc3)[C@@H]2c2ccc(CO)cc2)cc1 | inactive |
| COc1ccc(-n2c(N)cc(=O)[nH]c2=O)cc1 | inactive |
| Cc1cc(C(=O)Nc2cccc3c2O[C@H](CN(C)Cc2ccc(C(=O)O)cc2)[C@H](C)CN([C@H](C)CO)C3=O)n(C)n1 | inactive |
| CCNC(=O)c1cc2c(c(-c3cccc(-c4cccc(F)c4)c3)n1)[C@@H](CCO)N([S@](=O)C(C)(C)C)C2 | inactive |
| C[C@@H]1CN([C@@H](C)CO)S(=O)(=O)c2ccc(C3=CCCC3)cc2O[C@@H]1CN(C)C(=O)Cc1ccncc1 | inactive |
| C[C@H]1CN([C@@H](C)CO)C(=O)c2cccc(NS(=O)(=O)c3cn(C)cn3)c2O[C@@H]1CN(C)Cc1ccc(C(=O)O)cc1 | inactive |
| C[C@H]1CN([C@@H](C)CO)S(=O)(=O)c2ccc(Br)cc2O[C@@H]1CN(C)C(=O)Cc1ccccc1 | inactive |
| COc1ccc2c3c([nH]c2c1)[C@@H](CO)N(C[C@]13CCN(CC1)Cc1cc(on1)-c1ccccc1)C(=O)Nc1ccc(cc1)F | inactive |
| C[C@@H]1CCCCO[C@H](CN(C)C(=O)Nc2ccc(C(F)(F)F)cc2)[C@@H](C)CN([C@@H](C)CO)C(=O)c2cc(NS(=O)(=O)c3ccc(F)cc3)ccc2O1 | inactive |
| COc1ccc(NC(=O)Nc2ccc3c(c2)C(=O)N([C@H](C)CO)C[C@@H](C)[C@H](CN(C)C(=O)Nc2ccc(C(F)(F)F)cc2)OCCCC[C@@H](C)O3)cc1 | inactive |
| COc1ccc(CN(C)C[C@H]2OCCCC[C@H](C)Oc3ccc(NC(=O)Nc4ccc(F)cc4)cc3C(=O)N([C@@H](C)CO)C[C@H]2C)cc1 | active |
| C[C@H](CO)N1C[C@H](C)[C@@H](CN(C)S(=O)(=O)c2ccc(F)cc2)Oc2c(NC(=O)C3CC3)cccc2C1=O | inactive |
| Cc1ccc(S(=O)(=O)N(C)C[C@@H]2OCCCC[C@@H](C)Oc3ccc(NC(=O)Nc4ccccc4)cc3C(=O)N([C@@H](C)CO)C[C@H]2C)cc1 | active |
| C[C@@H]1CN([C@@H](C)CO)C(=O)c2cc(NC(=O)CCC(F)(F)F)ccc2O[C@@H](C)CCCCO[C@H]1CN(C)S(=O)(=O)c1ccc(F)cc1 | inactive |
| C[C@H](CO)N1C[C@H](C)[C@@H](CN(C)Cc2ccccc2)OCCCC[C@H](C)Oc2ccc(NS(=O)(=O)c3ccc(Cl)cc3)cc2C1=O | inactive |
